From PubChem BioAssay (NCATS)
Records with an inconclusive call do not appear. Activity calls are given as the source filed them. Calls follow the shape of the dose curve; as a rule, active = well fitted curve in the direction sought with a large enough effect; inconclusive = small, poorly fitted or top-dose-only effect, or another doubt; inactive = no such curve, though single readings can be large; an effect the other way counts as inactive or inconclusive.

What was measured:
[1] = target: Rap guanine nucleotide exchange factor 3 (Homo sapiens) (UniProt O95398); test: Confirmatory qHTS for antagonist of cAMP-regulated guanine nucleotide exchange factor 3 (EPAC1) (AID 1645880); also: nearly all actives have a fitted effect of over 55% in size; also: potency is read from the fitted curve at half-maximal effect
Chain of Rap guanine nucleotide exchange factor 3 (Homo sapiens) (O95398 whole entry, looked up): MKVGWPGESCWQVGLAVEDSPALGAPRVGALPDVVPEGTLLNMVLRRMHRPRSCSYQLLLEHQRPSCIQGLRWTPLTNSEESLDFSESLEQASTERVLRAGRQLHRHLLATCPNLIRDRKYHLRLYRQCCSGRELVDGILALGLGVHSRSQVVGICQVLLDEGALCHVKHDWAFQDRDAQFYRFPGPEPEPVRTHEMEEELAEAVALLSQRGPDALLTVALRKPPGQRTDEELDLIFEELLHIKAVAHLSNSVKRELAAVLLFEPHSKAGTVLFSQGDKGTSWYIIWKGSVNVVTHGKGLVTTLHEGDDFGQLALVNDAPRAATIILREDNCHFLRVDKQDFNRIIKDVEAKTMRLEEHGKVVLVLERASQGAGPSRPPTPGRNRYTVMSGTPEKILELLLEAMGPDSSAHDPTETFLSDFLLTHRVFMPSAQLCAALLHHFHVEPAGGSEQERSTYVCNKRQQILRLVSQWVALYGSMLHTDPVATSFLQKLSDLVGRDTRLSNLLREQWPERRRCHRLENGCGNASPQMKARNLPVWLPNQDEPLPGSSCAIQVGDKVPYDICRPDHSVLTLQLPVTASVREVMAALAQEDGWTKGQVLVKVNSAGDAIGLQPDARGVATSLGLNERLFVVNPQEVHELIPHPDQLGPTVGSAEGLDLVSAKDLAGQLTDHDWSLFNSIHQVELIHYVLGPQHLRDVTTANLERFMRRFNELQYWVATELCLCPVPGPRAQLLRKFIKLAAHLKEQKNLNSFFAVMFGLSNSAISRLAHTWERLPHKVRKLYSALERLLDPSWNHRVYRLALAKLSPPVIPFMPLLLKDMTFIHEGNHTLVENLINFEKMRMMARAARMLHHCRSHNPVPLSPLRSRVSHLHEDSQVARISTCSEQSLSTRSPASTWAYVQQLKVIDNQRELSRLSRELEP
How it was run: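 Nucleotide exchange uses 100 nM EPAC1, 250 nM RAP1B-BODIPY-GDP and 50 uM GDP, with compounds in a concentration-titration series. After 5 min at room temperature, fluorescence (480 nm ex/540 nm em) is read every 5 min for 30 min. Data are normalized to control ATA and DMSO.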

[2] = target: Rap guanine nucleotide exchange factor 3 (Homo sapiens) (UniProt O95398); test: Confirmatory qHTS for agonist of cAMP-regulated guanine nucleotide exchange factor 3 (EPAC1) (AID 1645881);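 also: EPAC1 catalysed release of BODIPY-GDP from Rap1B seen as fluorescence loss; 100% = effect of cAMP agonist control; nearly all actives have a fitted effect of over 75% in size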
[3] = target: Rap guanine nucleotide exchange factor 4 (Homo sapiens) (UniProt Q8WZA2); test: Confirmatory qHTS for agonist of cAMP-regulated guanine nucleotide exchange factor 4 (EPAC2) (AID 1645884);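 also: nucleotide exchange releases bodipy-GDP from Rap1 and this lowers its fluorescence; % is scaled to controls: 0 for no effect and ±100 for the full control effect; nearly all actives have a fitted effect of over 65% in size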
Chain of Rap guanine nucleotide exchange factor 4 (Homo sapiens) (Q8WZA2 whole entry, looked up): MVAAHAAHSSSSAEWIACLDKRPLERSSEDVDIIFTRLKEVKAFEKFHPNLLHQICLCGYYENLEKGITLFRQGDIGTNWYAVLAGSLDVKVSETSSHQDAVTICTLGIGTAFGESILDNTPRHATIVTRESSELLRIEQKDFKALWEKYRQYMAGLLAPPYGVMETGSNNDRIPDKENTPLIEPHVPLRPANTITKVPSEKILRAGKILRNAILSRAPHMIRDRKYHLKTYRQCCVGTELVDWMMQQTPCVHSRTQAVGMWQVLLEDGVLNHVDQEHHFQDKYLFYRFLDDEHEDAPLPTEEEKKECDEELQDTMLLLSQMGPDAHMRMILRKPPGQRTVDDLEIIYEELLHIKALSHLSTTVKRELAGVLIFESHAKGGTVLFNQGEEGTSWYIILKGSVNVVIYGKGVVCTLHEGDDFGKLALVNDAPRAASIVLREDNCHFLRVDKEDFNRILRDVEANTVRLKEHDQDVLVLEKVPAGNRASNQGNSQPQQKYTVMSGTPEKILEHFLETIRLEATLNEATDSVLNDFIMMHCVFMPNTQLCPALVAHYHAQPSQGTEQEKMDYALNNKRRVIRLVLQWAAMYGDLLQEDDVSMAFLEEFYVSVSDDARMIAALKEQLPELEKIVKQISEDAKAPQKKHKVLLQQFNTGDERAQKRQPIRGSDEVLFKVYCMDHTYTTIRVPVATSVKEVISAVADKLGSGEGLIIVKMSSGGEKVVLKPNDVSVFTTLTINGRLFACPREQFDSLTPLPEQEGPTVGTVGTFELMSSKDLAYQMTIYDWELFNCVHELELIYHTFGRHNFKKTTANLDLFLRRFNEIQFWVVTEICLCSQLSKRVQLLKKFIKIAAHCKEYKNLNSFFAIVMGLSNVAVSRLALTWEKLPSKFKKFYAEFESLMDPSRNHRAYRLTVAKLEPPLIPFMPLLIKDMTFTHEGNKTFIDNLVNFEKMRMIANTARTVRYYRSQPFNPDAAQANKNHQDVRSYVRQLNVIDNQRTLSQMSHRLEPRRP

[4] = target: Rap guanine nucleotide exchange factor 4 (Homo sapiens) (UniProt Q8WZA2); test: Confirmatory qHTS for antagonist of cAMP-regulated guanine nucleotide exchange factor 4 (EPAC2) (AID 1645885); also: nearly all actives have a fitted effect of over 25% in size; also: potency is read from the fitted curve at half-maximal effect; as to activity change, negative = inhibition: % is scaled to controls: 0 for no effect and ±100 for the full control effect
[5] = target: Rap guanine nucleotide exchange factor 3 (Homo sapiens) (UniProt O95398); test: Counterscreen qHTS for antagonist of cAMP-regulated guanine nucleotide exchange factor 3 (EPAC1) (AID 1645888);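 also: fluorescence loss as bound BODIPY-GDP is released from Rap1B; % of control where 0% means no effect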
How it was run: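 Rap1B–BODIPY-GDP (250 nM) with 50 uM GDP; compounds pin-transferred to 9.74 nM–152 uM final (activator) or from 7.32 nM upwards (inhibitor). Fluorescence Ex/Em 480/540 nm read at 5 and 30 min, then after adding cAMP or buffer, at room temperature.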

Cc1ccccc1C(=O)NCC(=O)N1CCN(c2ccccn2)CC1
inactive: Potency [1] | Potency [2] | activation [3] 9.91% [at 17.1 µM, percent relative to cAMP agonist control] | Potency [4] | activity change, negative = inhibition [5] -4.53% [at 30.8 µM]

Cc1ccc2oc(=O)c3cnn(CC(=O)NCCCOC(C)C)c3c2c1
inactive: Potency [1] | Potency [2] | Potency [3] | Potency [4] | Potency [5]

O=C(CCCC(=O)Nc1cccnc1)Nc1cccnc1
inactive: Potency [1] | Potency [2] | Potency [3] | Potency [4] | Potency [5]

CCN(CCNC(=O)C1CCN(S(=O)(=O)c2cccc3cccnc23)CC1)c1ccccc1
inactive: Potency [1] | Potency [2] | Potency [3] | Potency [4] | Potency [5]

COC(=O)c1ccc2c(=O)n3nc(Nc4cc(OC)ccc4OC)sc3nc2c1
inactive: Potency [1] | Potency [2] | Potency [3] | Potency [4] | Potency [5]

CN(C)S(=O)(=O)c1cccc(-c2nn(-c3ccccc3)cc2/C=C2\SC(=S)NC2=O)c1
active: Potency [1] 21.3 µM | Potency [4] 42.6 µM
inactive: Potency [2] | Potency [3] | Potency [5]

Cc1ccc(NC(=O)c2c(NC(=O)C(F)(F)F)sc3c2CCCCC3)cc1
active: Potency [1] 84.9 µM
inactive: Potency [2] | Potency [3] | Potency [4] | Potency [5]

CC1CN(S(=O)(=O)c2cccc(C(=O)Nc3ccccc3N3CCOCC3)c2)CC(C)O1 (stereo not given)
inactive: Potency [1] | Potency [2] | activation [3] 3.24% [at 17.1 µM, percent relative to cAMP agonist control] | Potency [4] | activity change, negative = inhibition [5] -5.5% [at 30.8 µM]

Cc1ccc(NC(=O)CN(C)C(=O)COC(=O)C2=COCCO2)cc1
inactive: Potency [1] | Potency [2] | activation [3] 6.32% [at 17.1 µM, percent relative to cAMP agonist control] | Potency [4] | activity change, negative = inhibition [5] -1.81% [at 30.8 µM]

COc1ccc(-c2oc3c4c2C(=O)OCCOC4CCC3)cc1 (stereo not given)
inactive: Potency [1] | Potency [2] | Potency [3] | Potency [4] | Potency [5]

CCN(CC)C(=S)Oc1c(Cl)cccc1Cl
inactive: Potency [1] | Potency [2] | activation [3] 7.01% [at 17.1 µM, percent relative to cAMP agonist control] | Potency [4] | activity change, negative = inhibition [5] -19.4% [at 30.8 µM]

CC1Cc2cc(/C=C3/SC(=S)NC3=O)ccc2O1 (stereo not given)
active: Potency [1] 30.1 µM
inactive: Potency [2] | Potency [3] | Potency [4] | Potency [5]

Cc1ccc(OCCn2cccn2)c(C)c1
inactive: Potency [1] | Potency [2] | Potency [3] | Potency [4] | Potency [5]

COCCn1c(=N)c(C(=O)NC2CCCC2)cc2c(=O)n3cc(C)ccc3nc21
inactive: Potency [1] | Potency [2] | Potency [3] | Potency [4] | Potency [5]

CCCN(CCC)Cc1cc(=O)oc2cc(C)cc(C)c12
active: Potency [4] 12 µM
inactive: Potency [1] | Potency [2] | Potency [3] | Potency [5]

COc1cc(/C=N/NC(=O)c2ccccn2)ccc1OC(=O)c1ccc(Br)cc1
inactive: Potency [1] | Potency [2] | Potency [3] | Potency [4] | Potency [5]

COc1ccc(CNC(=O)C(=O)Nc2ccc(OC)cc2OC)cc1
inactive: Potency [1] | Potency [2] | Potency [3] | Potency [4] | Potency [5]

COC(=O)C1=NNCC12CC(=O)N(c1ccc(Br)cc1)C2=O (stereo not given)
inactive: Potency [1] | Potency [2] | Potency [3] | Potency [4] | Potency [5]

CCOC(=O)c1c(C)nc2sc(C(N)=O)c(N)c2c1-c1ccccc1
inactive: Potency [1] | Potency [2] | activation [3] -0.736% [at 17.1 µM, percent relative to cAMP agonist control] | Potency [4] | activity change, negative = inhibition [5] -13.8% [at 30.8 µM]

C=CCOc1ccc(/C=C2\SC(=S)N(C(C(=O)O)c3ccccc3)C2=O)cc1 (stereo not given)
active: Potency [1] 31.6 µM
inactive: Potency [2] | activation [3] 3.84% [at 17.1 µM, percent relative to cAMP agonist control] | Potency [4] | activity change, negative = inhibition [5] -23.9% [at 30.8 µM]

Cc1ccc(-n2c(SCC(=O)N/N=C/c3ccccc3C(=O)O)nnc2-c2ccc(Cl)cc2)cc1
inactive: Potency [1] | Potency [2] | Potency [3] | Potency [4] | Potency [5]

Cc1cc(C)cc(C(O)c2ncc(-c3ccccc3Cl)[nH]2)c1 (stereo not given)
inactive: Potency [1] | Potency [2] | activation [3] 2.23% [at 17.1 µM, percent relative to cAMP agonist control] | Potency [4] | activity change, negative = inhibition [5] -7.63% [at 30.8 µM]

CCOc1c(S(=O)(=O)N2CCCC2)ccc(Cl)c1Cl
inactive: Potency [1] | Potency [2] | Potency [3] | Potency [4] | Potency [5]

CC(C)(C)c1cc(NC(=O)COC(=O)c2ccc(O)cc2O)n(-c2ccccc2)n1
inactive: Potency [1] | Potency [2] | activation [3] 8.65% [at 17.1 µM, percent relative to cAMP agonist control] | Potency [4] | activity change, negative = inhibition [5] -16.3% [at 30.8 µM]

COc1cccc(NC(=O)Cn2cc(C(=O)C3CC3)c3ccccc32)c1
inactive: Potency [1] | Potency [2] | Potency [3] | Potency [4] | Potency [5]

Cc1ccc(C)c(S(=O)(=O)/N=C2\C=C(NS(=O)(=O)c3ccccc3)C(=O)c3ccccc32)c1
active: Potency [1] 22.4 µM
inactive: Potency [2] | activation [3] 3.6% [at 17.1 µM, percent relative to cAMP agonist control] | Potency [4] | activity change, negative = inhibition [5] -11.3% [at 30.8 µM]

COc1cc(S(=O)(=O)Nc2ccc(C)cc2)ccc1N=Cc1c(C)c(C#N)c(=O)n(C)c1O
inactive: Potency [1] | Potency [2] | Potency [3] | Potency [4] | Potency [5]

Cc1ccc(S(=O)(=O)/N=C2\SC(CC(=O)Nc3ccc(F)cc3)C(=O)N2c2ccccc2)cc1 (stereo not given)
inactive: Potency [1] | Potency [2] | activation [3] 3.37% [at 17.1 µM, percent relative to cAMP agonist control] | Potency [4] | activity change, negative = inhibition [5] -39.2% [at 30.8 µM]

CC(=O)c1ccc(NC(=O)CSc2nc(Nc3ccccc3)nc(N3CCOCC3)n2)cc1
inactive: Potency [1] | Potency [2] | Potency [3] | Potency [4] | Potency [5]

Cc1cccc(Cn2cc(SCC(=O)Nc3nccs3)c3ccccc32)c1
inactive: Potency [1] | Potency [2] | Potency [3] | Potency [4] | Potency [5]

Cc1ccc2c(c1)C(c1ccccc1)CC(=O)O2 (stereo not given)
inactive: Potency [1] | Potency [2] | Potency [3] | Potency [5]
active: Potency [4] 37.9 µM

COC(=O)c1ccc(CNC(=O)/C=C/[C@H]2O[C@@H](n3cc(C)c(=O)[nH]c3=O)C[C@@H]2O)cc1
inactive: Potency [1] | Potency [2] | Potency [3] | Potency [4] | Potency [5]

COc1ccc2cc3[n+](cc2c1O)CCc1cc2c(cc1-3)OCO2
inactive: Potency [2] | Potency [3] | Potency [4] | Potency [5]
active: Potency [1] 19 µM

Cn1cccc1C(=O)NC(=O)COC(=O)c1cc(S(=O)(=O)N2CCCCC2)ccc1Cl
inactive: Potency [1] | Potency [2] | Potency [3] | Potency [4] | Potency [5]

CC(OC(=O)Cc1c[nH]c2ccccc12)C(=O)Nc1ccccc1F (stereo not given)
inactive: Potency [1] | Potency [2] | Potency [3] | Potency [4] | Potency [5]

N#CC1=C(N)SC(N)=C(C#N)C1c1cccc(Oc2ccccc2)c1
active: Potency [1] 67.5 µM
inactive: Potency [2] | Potency [3] | Potency [4] | Potency [5]
